# Source: PubChem BioAssay (NCATS)
# Records with an inconclusive call do not appear. Entries that show only a call come without a potency. Calls of active or inactive are those of the source. The call rests on the fitted dose curve; in most records, active means well fitted inhibition curve with a large enough effect; inconclusive means small, poorly fitted or top-dose-only effect; inactive means flat fitted curve, though single readings scatter.
# Assay: P-glycoprotein substrates identified in KB-8-5-11 adenocarcinoma cell line, qHTS therapeutic library screen (AID 1346987); further: nearly all actives have a fitted effect of over 65% in size
# Details: KB-8-5-11 (P-gp overexpressing) viability, CellTiter-Glo, 72 h; series mostly up to 44.5 µM
# Procedure, shortened: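 Human cervical adenocarcinoma KB-8-5-11 cells, selected in colchicine to over-express P-gp and assayed without it, were exposed for 72 h to titrated compounds. An ATP-based luminescent viability signal gave AC50.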
Compound,Potency,"activity change, negative = cytotoxicity",outcome
CC(=O)c1c(O)cc2c(c1C)C(=O)CC(O)C2 (stereo not given),inactive,,
CCCC1=CC2=C(CO1)C(=O)C(C)(OC(=O)c1c(C)cc(OC)cc1O)C(O)C2 (stereo not given),inactive,,
CCOC(=O)Nc1nc2ccccc2[nH]1,inactive,,
C1CCN2CC3C[C@@H](CN4CCCC[C@@H]34)[C@H]2C1,inactive,,
CC(O)C(O)/C=C/C=C/C(=O)O[C@@H]1C=C2COC(=O)[C@]2(O)[C@@]2(C)CCCC(C)(C)C12 (stereo not given in full),inactive,,
CC1(C)CC2C3=CCC4C5(C)CCC(OC6OC(CO)C(O)C(OC7OC(CO)C(O)C(OC8OC(CO)C(O)C(OC9OC(COC%10OC(CO)C(O)C(O)C%10O)C(O)C(O)C9O)C8O)C7O)C6O)C(C)(C)C5CCC4(C)C3(C)CCC2(C(=O)O)CC1O (stereo not given),,-1.4% [at 9.29 µM] (inactive),
O=S(=O)(NC1CCNCC1)c1cc(S(=O)(=O)c2ccccc2)ccc1C(F)(F)F,inactive,,
CC1(C)C[C@H]2C3=CCC4[C@@]5(C)CC[C@H](O[C@H]6O[C@H](C(=O)O)[C@@H](O)[C@H](O)[C@H]6O[C@H]6O[C@H](CO)[C@@H](O)[C@H](O)[C@H]6O[C@@H]6O[C@H](CO)[C@@H](O)[C@H](O)[C@H]6O)[C@](C)(CO)C5CC[C@@]4(C)[C@]3(C)CC[C@@]2(C)[C@H](O[C@@H]2OC[C@H](O)[C@H](OC3O[C@H](CO)[C@@H](O)[C@H](O)[C@H]3O)[C@H]2O)[C@@H]1O (stereo not given in full),,,inactive [at 9.29 µM]
CC1(C)CC[C@]2(C(=O)O[C@@H]3O[C@H](CO)[C@@H](O)[C@H](O)[C@H]3O)CC[C@]3(C)C(=CCC4[C@@]5(C)C[C@@H](O)[C@H](O)C(CO)(CO)C5CC[C@]43C)C2[C@@H]1O (stereo not given in full),inactive,,
O=C(O)c1cc(O)c2cccc(O)c2c1O[C@@H]1O[C@H](CO)[C@@H](O)[C@H](O)[C@H]1O,inactive,,
CC1OC(OC2C(C)OC(OC3C(OC(=O)/C=C/c4ccc(O)cc4)C(CO)OC(OC4(COC(=O)/C=C/c5ccc(O)cc5)OC(CO)C(O)C4O)C3OC3OCC(O)(CO)C3O)C(O)C2O)C(O)C(O)C1O (stereo not given),,9.5% [at 9.29 µM] (inactive),
CCOC(=O)[C@H](CCc1ccccc1)N[C@@H](C)C(=O)N1C2CCCCC2C[C@H]1C(=O)O (stereo not given in full),inactive,,
CC(=O)N1c2ccccc2C2(O)CC3C(=O)NC(CC(C)C)C(=O)N3C12 (stereo not given),inactive,,
O=S(=O)(Nc1ccc(C(O)(C(F)(F)F)C(F)(F)F)cc1)c1cccs1,inactive,,
NC(Cc1c[nH]c2ccccc12)C(=O)NC(CCC(=O)O)C(=O)O (stereo not given),inactive,,
O=C(c1ccccn1)c1cnn2c(-c3ccncc3)ccnc12,inactive,,
CC(=O)O[C@H]1[C@H](C)[C@@H](O)[C@H]2[C@@H]1C=C(C(=O)O)[C@H]1C[C@@H]3[C@H]([C@H]21)[C@H]1C(=O)O[C@@H]2CC[C@@]3(C)O[C@]1(O)[C@@H]2C,inactive,,
C=CC1(C)CC2=CCC3C(C)(C(=O)O)CCCC3(C)C2CC1OC(C)=O (stereo not given),inactive,,
OCC1OC(Oc2cc(O)c3c(c2)OC(c2ccc(O)cc2)C(O)C3)C(O)C1O (stereo not given),inactive,,
Cc1coc2c1CC1OC1(C)CCC1OC1(C)C2 (stereo not given),inactive,,

Compound,Potency,"activity change, negative = cytotoxicity",outcome
C/C=C/C=C/C=C/C(=O)O[C@@H]1C=C(CO)C(O)(C(=O)O)[C@@]2(C)CCCC(C)(C)[C@H]12 (stereo not given in full),inactive,,
OC[C@H]1O[C@@H](OCCc2ccc(O)cc2)[C@H](O)[C@@H](O)[C@@H]1O,inactive,,
C[C@@H](Nc1cc(NS(=O)(=O)N2CCC2)nc(SCc2cccc(F)c2F)n1)[C@@H](O)CO,inactive,,
C=C1CCC(OC(C)=O)C2(C)CC3(O)OC(=O)C(C)=C3CC12 (stereo not given),inactive,,
CC1OC(OC2C(O)C(C(=O)O)OC(OC3CCC4(C)C(CCC5(C)C4C=CC4=C6CC(C)(C)CC(O)C6(C)CCC45C)C3(C)C)C2OC2OCC(O)C(O)C2O)C(O)C(O)C1O (stereo not given),,,inactive [at 9.29 µM]
CC1(CCC(=O)O)C(=O)C=CC23CC4CC(OC4(C)C2O)C13 (stereo not given),inactive,,
CN1CC[C@@H](NC(=O)Nc2ccc(C#N)cc2)C[C@@H]1c1nc2ccccc2[nH]1,inactive,,
C=C1CC2C3(C)C(O)CC(=O)C(C)(C)C3C(OC(C)=O)C(OC(C)=O)C2(C)C2C(=O)OC(C)(C(=O)OC)C(=O)C12C (stereo not given),inactive,,
COCCCNCC1COc2ccccc2O1 (stereo not given),inactive,,
C=C(C)C(=O)O[C@H]1C[C@@](C)(OC(C)=O)[C@@]2(O)CC[C@@](C)(O)[C@H](OC(C)=O)[C@@]23OC(=O)C(COC)=C13,inactive,,
CC(CO[C@@H]1O[C@H](COC(=O)/C=C/c2ccc(O)c(O)c2)[C@@H](O)[C@H](O)[C@H]1O)C1(O)COC(=O)C1 (stereo not given in full),inactive,,
CC1=C(C)C(=O)OC(C(C)(O)C2CCC3C4CC=C5CC(OC6OC(COC7OC(CO)C(O)C(O)C7O)C(O)C(O)C6O)CC(O)C5(C)C4CCC32C)C1 (stereo not given),inactive,,
CC1CCC2(C(=O)OC3OC(CO)C(O)C(O)C3O)CCC3(C)C(=CCC4C5(C)CC(O)C(O)C(C)(C(=O)O)C5CCC43C)C2C1(C)O (stereo not given),inactive,,
C[C@]12CCC(=O)C=C1[C@@H](O)C[C@@H]1[C@@H]2[C@@H](O)C[C@@]2(C)[C@H]1CC[C@]2(O)C(=O)CO,inactive,,
C=CCc1ccc(O[C@@H]2O[C@H](CO[C@@H]3O[C@@H](C)[C@H](O)[C@@H](O)[C@H]3O)[C@@H](O)[C@H](O)[C@H]2O)cc1,inactive,,
C=C1CCC2C(OC(=O)C2(O)COC(C)=O)C2C(=C)C(O)CC12 (stereo not given),inactive,,
CC1[C@@H](O)[C@@H](O)C2[C@]3(C)C(C[C@H]4OC(=O)[C@H](O)[C@]1(O)[C@@]24C)C(C)(O)C[C@H](O)[C@H]3O (stereo not given in full),inactive,,
CC(C)[C@H]1CCC(CO)=C[C@@H]1/C=C(\CO)C(=O)O,inactive,,
CNC(=O)COC(=O)NCCC1CCN(c2cccc(C)n2)CC1,inactive,,
OC[C@H]1O[C@@H](Oc2ccc(O)c3cccc(O)c23)[C@H](O)[C@@H](O)[C@@H]1O,inactive,,
